Laboratory results published in PubChem BioAssay (NCI).
Compounds without any hit were thinned out: in the full panel of roughly 83,000, 20% have a hit.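 Results are percent growth after 48 hours of single-concentration exposure. 100 means growth as in untreated cells, lower positive values show inhibition; negative values down to -100 show cell death.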 Unmarked numbers belong to inactive results. Calls of active or inactive are those of the source. The calls were made as follows: active = growth percent below 10; inactive = the rest.

Tests used:
Assay in all cases: NCI-60 one-dose screen, 48 h (100 = growth as untreated, 0 = no growth, -100 = all killed)
Details in all cases: 10 µM unless noted
[1] = system: T-47D breast
[2] = system: MDA-MB-435 melanoma
[3] = system: SW-620 colon
[4] = system: MCF7 breast
[5] = system: HCT-116 colon
[6] = system: HCC-2998 colon
[7] = system: KM12 colon

| SMILES | growth [1] | growth [2] | growth [3] | growth [4] | growth [5] | growth [6] | growth [7] |
| --- | --- | --- | --- | --- | --- | --- | --- |
| O=C(CSc1nccc(Nc2ccc(S(=O)(=O)Nc3ccccn3)cc2)n1)c1ccc(Cl)cc1 | 50.6% | 118% | 105% | 91.4% | 92.2% | 106% | 97.6% |
| CCNc1cc2c(cc1Br)-c1ccccc1C2=O | 34.4% | 114% | 98.9% | 26.8% | 97.8% | 102% | 83.4% |
| CCc1ccc(-c2ccc(COc3ccc(CC4SC(=O)NC4=O)cc3)cc2)cc1 (configuration not stated) | 41% | 57.9% | 80.7% | 59.1% | 51% | 89.6% | 64% |
| CCN(CC)c1ccc(/C=C/C=C2\NC(=O)NC2=O)cc1 | 31.9% | -5.48% (active) | 31.2% | 20.4% | 10.1% | 37.2% | 32.4% |
| O=[N+]([O-])c1cc(CCl)ccc1OCCBr | 88.3% | 104% | 106% | 89.7% | 93.9% | 104% | 113% |
| CCOC(=O)CCC[P+](c1ccccc1)(c1ccccc1)c1ccccc1 | 27.5% | 60.4% | 84.7% | 59.7% | 63.4% | 56.3% | 44.7% |
| CN(Cc1cccc(C(F)(F)F)c1)C(=O)[C@@H](CC(=O)N1CCC(N2CCCCC2)CC1)N1C(=O)[C@@H](N2C(=O)OC[C@@H]2c2ccccc2)[C@H]1/C=C/c1ccccc1 | 76.3% | 73.1% | 93.2% | 65.4% | 85.2% | 91.9% | 102% |
| C[C@]12CCc3c(ccc4cc(O)ccc34)[C@@H]1CC[C@H]2O | 91.8% | 80.1% | 99.1% | 116% | 102% | 107% | 98.1% |
| Cn1cc(-c2noc(-c3cn(C)c4ncc(F)cc34)n2)c2cc(Br)ccc21 | 25.2% | 72.3% | 57.3% | 51.8% | 32.7% | 107% | 58.1% |
| CCC(C)[C@H](NC(=O)NC(=O)NC(=O)CI)C(=O)OC (some centres not stated) | 38.5% | 69.5% | 9.41% (active) | 42.1% | 65.2% | 103% | 100% |
| Cc1cc(C)c(-c2cc(O)c(-c3c(C)cc(C)cc3C)cc2O)c(C)c1 | 43% | 2.34% (active) | 26.2% | 21.7% | 22.6% | 45.8% | 23.9% |
| Cc1cc(C)c(O)c(CNCCCCCCNCc2cc(C)cc(C)c2O)c1 | -60.8% (active) | -90.8% (active) | -75.4% (active) | -81.4% (active) | -42.9% (active) | -84.3% (active) | -38.2% (active) |
| C/C=C/C1OC23CCCCC2C(C#N)(C(=N)O3)C1(C#N)C#N (configuration not stated) | 84.9% | 91.8% | 92.9% | 86.2% | 94.2% | 109% | 96.3% |
| CCOC(=O)CC(c1ccccc1)C(C#N)c1ccccc1 (configuration not stated) | 89.6% | 96.4% | 95.3% | 99.8% | 92% | 114% | 92.3% |
| COc1ccc2[nH]c(C(=O)N3CCN(C(=O)OCc4ccc5c(Br)cc(Br)c(O)c5n4)CC3)cc2c1 | -62.5% (active) | -86.6% (active) | -70.3% (active) | -58.4% (active) | -87.1% (active) | -90.7% (active) | -59.8% (active) |
| Cn1cc(-c2noc(-c3cn(C)c4ncccc34)n2)c2cc(Cl)ccc21 | 54.2% | 87% | 89% | 62.1% | 94.1% | 99.8% | 103% |
| Nc1nc(Nc2ccccc2)c2ncn(Cc3cc4c(cc3Br)OCO4)c2n1 | 72.3% | -16.9% (active) | 20.5% | 12.4% | 7.79% (active) | 23% | 11.6% |
| O=C(Nc1cccc(F)c1)c1cc(=O)[nH]c2cc(Br)ccc12 | 48.1% | -21.8% (active) | 27.7% | 17.6% | 19.1% | 65% | 21.5% |

| SMILES | growth [1] | growth [2] | growth [3] | growth [4] | growth [5] | growth [6] | growth [7] |
| --- | --- | --- | --- | --- | --- | --- | --- |
| Cn1cc(-c2noc(-c3cn(C)c4ncc(Br)cc34)n2)c2cc(Cl)ccc21 | 31.6% | 68.3% | 39.9% | 65.9% | 35.2% | 93.9% | 75.7% |
| O=C(O)c1cccc(CN2CCN(c3cc4c(cc3F)c(=O)c(C(=O)O)cn4C3CC3)CC2)c1O | 96.6% | 99% | 102% | 97.6% | 104% | 105% | 104% |
| Oc1c(CNCCNCc2cc(Cl)cc(Cc3ccccc3)c2O)cc(Cl)cc1Cc1ccccc1 | 26.1% | 22.8% | 29.6% | 17.4% | 18.6% | 20.2% | 20.5% |
| CCOC(=O)C(C(C)=O)c1nc2sc3cc(Cl)c(Cl)cc3n2c(=O)c1C#N (configuration not stated) | 78% | 106% | 116% | 65.4% | 101% | 106% | 98.6% |
| CS(=O)(=O)c1cccnn1 | 95.2% | 104% | 95.5% | 94% | 96.5% | 110% | 106% |
| O=C(CCN1CCCCC1)c1ccc(Cl)cc1 | 92.6% | 105% | 103% | 91.8% | 96.7% | 112% | 102% |
| Cc1ccc(Oc2c(/C=N/NC(=O)Cn3c(=O)sc4ccccc43)c(C)nn2-c2ccccc2)cc1 | 20.4% | 61.7% | 68.4% | 31.1% | 37% | 69.2% | 49.3% |
| O=C(CCNCc1ccccc1)c1ccccc1 | 104% | 109% | 109% | 102% | 106% | 107% | 96.7% |
| COc1cc(OC)cc(C(=O)Nc2cc(-c3cccnc3)nc(NCCCN3CCOCC3)n2)c1 | 72.8% | 102% | 99.9% | 88% | 89.2% | 123% | 104% |
| O=C1COCCN1c1ccc(NCc2cn(Cc3ccccc3)c3ccccc23)cc1 | 44.9% | 97.9% | 84.9% | 63.9% | 62.9% | 105% | 104% |
| COc1ccc2c(c1)c(-c1noc(-c3cn(C)c4ncc(F)cc34)n1)cn2C | 76.8% | 77.1% | 82% | 54.6% | 80.7% | 90% | 87.8% |
| Cc1ccc2c(c1)/C(=N\N=C/c1cn(C(C)C)c3ccccc13)C(=O)N2 | 24.9% | 18.8% | 46.4% | 8.52% (active) | 28.1% | 49.4% | 73.7% |
| COc1cc(NCc2ccccc2O)c2ncccc2c1 | 90.4% | 103% | 102% | 95.2% | 64% | 108% | 103% |
| CCCn1ccnc1C(O)c1ccc(OCc2ccccc2)c(OC)c1 (configuration not stated) | 83.3% | 94.3% | 98% | 85.4% | 92.6% | 95.8% | 101% |
| COc1ccc(C(=O)CCC(=O)O)cc1 | 33.9% | 107% | 84.5% | 21.2% | 7.77% (active) | 102% | 103% |
| COCCCNc1nc(NC(=O)c2cc(OC)cc(OC)c2)cc(-c2cccnc2)n1 | 63.8% | 100% | 101% | 97.8% | 90.3% | 110% | 103% |
| Cc1ccc2c(n1)C(=O)C(Cl)=C(Nc1ccc(N3CCN(C)CC3)cc1)C2=O | -61.1% (active) | -99.1% (active) | -69.8% (active) | -61.9% (active) | -64.9% (active) | 95.3% | 92.1% |
| O=C(O)c1cn(C2CC2)c2cc(N3CCN(Cc4c(O)ccc5ccccc45)CC3)c(F)cc2c1=O | 29.5% | 24.3% | 28.2% | 16.3% | 12.7% | 32.1% | 37.5% |
